Measured values from ChEMBL document CHEMBL1157539, “Thousands of chemical starting points for antimalarial lead identification” (Nature, 2010).

How the values were obtained:
Assay type in all cases: functional
Plasmodium falciparum [1] = assay: GSK_TCMDC: Inhibition of Plasmodium falciparum 3D7 in whole red blood cells, using parasite LDH activity as an index of growth. Test compounds present at 2uM
Plasmodium falciparum [2] = assay: GSK_TCMDC: Inhibition of Plasmodium falciparum Dd2 in whole red blood cells, using parasite LDH activity as an index of growth. Test compounds present at 2uM
HepG2 = assay: GSK_TCMDC: Percent inhibition of human HepG2 cell line. Test compounds present at 10uM.

Row | Structure (SMILES) | Inhibition (Plasmodium falciparum [1]) [%] | Inhibition (Plasmodium falciparum [2]) [%] | Inhibition (HepG2) [%]
1 | C=CCn1c(=N)c(C(=O)NC2CCCCC2)cc2c(=O)n3cccc(C)c3nc21 | 92 | 58 | 0
2 | Oc1cc(NC[C@H]2CCC[C@@H]2NCc2cc(Br)cc(Br)c2)nc2ccccc12 | 100 | 45 | 21
3 | COc1ccc2nccc([C@@H](O)CN3CCC(NC(=O)/C=C/c4ccc(Cl)c(C(F)(F)F)c4)CC3)c2c1 | 100 | 89 | 11
4 | CN1CCN(c2ccnc3ccc(NC(=O)Nc4ccccc4Br)cc23)CC1.Cl | 100 | 95 | 4
5 | CC(=O)Nc1ccc(CN2CCC(CNC(=O)c3cc(-c4cccc(Cl)c4)cs3)C2)cc1.O=C(O)C(F)(F)F (stereo unspecified) | 91 | 1 | 24
6 | O=C(Cc1cn(-c2ccccc2)nc1-c1ccc(Cl)cc1)Nc1nccs1 | 88 | 8 | 9
7 | Cl.N=C(NCCc1ccc(Cl)cc1)c1ccc(Cl)c(Cl)c1 | 100 | 42 | 43
8 | CN(C)c1ccc(-c2csc(C(=O)NCC3CCN(Cc4cccc(C(F)(F)F)c4)C3)c2)cc1.O=C(O)C(F)(F)F (stereo unspecified) | 97 | 58 | 15
9 | CC(C)S(=O)(=O)N1CCN(Cc2ccc3c(c2)nc(NC(=O)c2ccsc2)n3C[C@H](O)c2ccccc2)CC1 | 91 | 72 | 56
10 | C=C(C)C1CC=C(CN2CCC(N3CCc4cc(NC(=O)c5cc(C)on5)ccc43)C2)CC1 (stereo unspecified) | 90 | 95 | 26
11 | CNC(=O)c1cc(S(=O)(=O)Nc2ccc(OC)cc2)cs1 | 95 | 48 | 11
12 | O=C(O)C(F)(F)F.c1cc(CN2CCN(c3ccncc3)CC2)cc(-c2ccc(-c3nc4ccccc4[nH]3)s2)c1 | 100 | 100 | 59
13 | CCCCOC(=O)NCCCC[C@H](NC(=O)OC(C)(C)C)C(=O)N[C@H](C(=O)OC(c1ccccc1)c1ccccc1)[C@H]1O[C@@H](n2ccc(=O)[nH]c2=O)[C@@H]2OC(C)(C)O[C@@H]21 | 87 | 65 | 7
14 | C/C=C/COc1ccc(-c2c(C)[nH]c(C)c(Cl)c2=O)cc1 | 97 | 97 | 0
15 | Cc1cc(N2CCCC2)nc(Nc2ccc(NC(=O)C(C)C)cc2)n1 | 97 | 36 | 40
16 | COc1ccc(NC(=O)NC2CCN(CCCCCNC(=O)/C=C/c3ccc(Cl)c(Cl)c3)C2)c(OC)c1 (stereo unspecified) | 96 | 9 | 24
17 | Cc1ccc2cc(NCCCCCCCCON3C(N)=NC(N)=NC34CCCCC4)ccc2n1 | 92 | 80 | 15
18 | O=c1[nH]c2c(cc1CNC1CCCCC1)c(-c1cccc(F)c1)nn2-c1ccccc1 | 95 | 89 | 6
19 | O=C(NCCc1cccc(F)c1)c1ccc(N2CCN(c3ccncc3)CC2)cn1.O=C(O)C(F)(F)F | 94 | 7 | 4
20 | OC(CNC1CCCCC1)Cn1c2ccccc2c2ccccc21 (stereo unspecified) | 97 | 92 | 11
21 | N#Cc1ccc(N/C(=N\c2ccccc2Br)N(C2CCCCC2)C2CCCCC2)c(O)c1 | 99 | 96 | 4
22 | COc1ccc2nccc([C@@H](O)CN3CCC(NC(=O)c4cc5ccccc5[nH]4)CC3)c2c1.CS(=O)(=O)O | 96 | 55 | 19
23 | CCCC(C)NC(=O)[C@H](CC1CCCCC1)NC(=O)c1ccc(O)c(-c2cccc(C(F)(F)F)c2)c1 (stereo partly specified) | 100 | 98 | 0
24 | O=C(NCCN1CCCC1)c1ccc(-c2ccc(-c3nc4ccccc4[nH]3)s2)cc1 | 92 | 3 | 22
25 | CC(C)(CNC(=O)[C@@H]1CCCN(CCOc2ccc(F)c(F)c2)C1)c1nc(-c2ccc(Cl)c(O)c2)c(-c2ccncc2)[nH]1.Cl | 100 | 77 | 72
26 | COc1cc(C=CC(=O)N2CCC(CCN3CCC(c4c[nH]c5ccccc45)CC3)CC2)cc(OC)c1 | 92 | 23 | 39
27 | COc1ccc(CCNc2nc(NCCc3cnc[nH]3)nc(NCc3cccc4ccccc34)n2)cc1OC | 98 | 16 | 2
